Consider 40 compounds from PubChem BioAssay (NCI).

Molecules are shown by their SMILES. Compounds without any hit were thinned out: in the full panel of roughly 83,000, 20% have a hit.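 Note: values are percent growth. 100 is the growth of untreated cells, values between 100 and 0 indicate rising inhibition; between -100 and 0 indicates cell death.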 Unmarked numbers belong to inactive results. Active and inactive are the calls of the source.

This test relates to ACHN renal. The test is described as follows: NCI-60 one-dose screen, 48 h (100 = growth as untreated, 0 = no growth, -100 = all killed). The note with it: 10 µM unless noted. The method, then: Growth inhibition of the ACHN human tumor cell line is measured as a screen for anti-cancer activity. Cells are grown in 96 well plates and exposed to the test compound for 48 hours. Compounds are tested at a single concentration, which is 10^-5 M for most compounds. The reported endpoint is percent growth (GI% or GIPRCNT), where numbers from 0 - 100% represent growth inhibition, and numbers from -100% - 0 represent cell death. For example, a value of 40 represents 60% growth inhibition. A value of 0 means no net growth occurred over the course of the experiment. A value of -40 indicates 40% of cells at the beginning of the experiment died by the end of the experiment. A value of -100 means all cells are dead at the end of the experiment.
NCI-60 Human Tumor Cell Lines Screen was performed using the standard one-dose NCI protocol, which is described in more detail at https://dtp.cancer.gov/discovery_development/nci-60/default.htm.
Compounds with GIPRCNT values below 10 were considered active. Activity score was based on GIPRCNT using the following formula: […]
Score is 0 for GIPRCNT values of 100 or above, 50 for GIPRCNT values of 0, and 100 for GIPRCNT values of -100.
With `CCN(CC)CCN1CNC(=S)NC1`, the growth is 102%. The same measure for `CCNCC(C)(C)O`: 110%. The same measure for `CC(C)(C)NCCC(O)c1cc(C(F)(F)F)nc2c(C(F)(F)F)cccc12` (stereo not given): 67.2%; for `C/C(O)=C(/C=N\C(=S)Nc1ccc(S(=O)(=O)Nc2nccs2)cc1)C(=O)Nc1ccccc1C`: 99.9%; for `c1ccc2c(NCCCN3CCN(CCCNc4c5ccccc5nc5ccccc45)CC3)c3ccccc3nc2c1`: -60.9% [100 µM] (active). For `CCOC(=O)C(C#N)=C1CCN(C)CC1`, the growth was 97.9%. Turning to `O=C(Nc1cccc(Cl)c1)c1ccc(Cl)cc1Cl`, the growth is 99.7%. The same measure for `Cc1nc(C)c(C(=O)O)cc1C(=O)O`: 104%. Turning to `Cc1ccccc1CC(N)C(=O)O` (stereo not given), the growth was 100%.

With `O=C1CSc2ccccc2N1`, the growth was 110%. The same measure for `Clc1ccc(C(SCc2ccccc2)SCc2ccccc2)cc1`: 101%. The same measure for `COc1ccc(C(=O)C(=O)c2ccccc2)cc1`: 101%. For `O=C(CCl)Nc1ccccc1SCc1cc(Cl)cc2c1OCOC2`, the growth is 85.5%. The same measure for `CCCC(=O)CC(=O)c1ccccc1`: 105%. The same measure for `Nc1nnc2cc(F)ccc2n1`: 99.4%; for `Nc1c(O)c(S(=O)(=O)O)c(O)c2c1C(=O)c1ccccc1C2=O`: 4.01% (active); for `Cc1ccc(O)c(N)c1`: 97%. On to `O=C(NCc1ccccc1)/C(=C/c1ccccc1)NC(=O)c1ccccc1`, for which the growth was 104%.

With `O=Cc1ccc(Cl)c(Cl)c1`, the growth is 103%. The same measure for `C=CCOc1ccc(Cl)cc1Cl`: 102%; for `Nc1ncnc(Nc2ccccc2)n1`: 113%.

Consider `CN1CCCN(C(c2ccccc2)c2ccc(Br)cc2)CC1` (stereo not given), for which the growth is 50.6%.

With `O=C(O)c1ccc([N+](=O)[O-])cc1S(=O)(=O)O`, the growth is 106%.

Turning to `Cc1cc(=O)n(Nc2ccccc2)c(O)c1C#N`, the growth is 104%. The same measure for `Nc1cccc2cccc(O)c12`: 80%; for `CC(C)N(CCCC#N)C(C)C`: 98%. The same measure for `S=CN1CCCCC1`: 107%; for `O=[n+]1ccn([O-])c2ccccc21`: 104%; for `CC(=O)c1cccs1`: 102%. The same measure for `N#Cc1ccc2nc[nH]c2c1`: -68.5% (active). Regarding `CCOC(C=O)OCC`, the growth is 112%. For `C1CCc2onc(-c3noc4c3CCCCC4)c2CC1`, the growth was 113%. The same measure for `C/C(=N\O)c1ccccn1`: 105%; for `COc1cc2c(c(OC)c1OC)-c1ccc(SC)c(=O)cc1[C@@H](NC1OC(CO)C(O)C(O)C1O)CC2` (stereo not given in full): 27.2%. The same measure for `CN1C(=O)NC(c2ccc(Cl)cc2)(c2ccc(Cl)cc2)C1=O`: 108%.

For `Cc1ccc(Cc2ccc(C)cc2)cc1`, the growth was 99.9%. The same measure for `CCN(Cc1ccc(Cl)c(Cl)c1)c1ccc2nc(N)nc(N)c2c1C`: -95.6% (active); for `CC1(C)CC(=O)C=C(N)C1`: 107%; for `CCCCCC(=O)OCCC1CCCCC1`: 107%. The same measure for `CSCC[C@@H]1C(=O)N(C)[C@H](C(C)(C)C)N1C(=O)c1ccccc1`: 110%.
